From PubChem BioAssay AID1159580 (chemical genetic matrix, 2015)
The whole screen tested about 5,500 compounds, of which about 2,000 (36%) were called active. About 18% were inconclusive and are not listed. No stated cut-off is given here; in the data, active means normalized growth mostly below about 0.91 (no sharp cut-off); inconclusive means no clear call, values can overlap the other calls; inactive means mostly above about 0.92. Some of the results follow.

Assay: chemical genetic growth profiling, strain panel (AID 1159580);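 further: tested at 20 µM; growth read once vehicle control cultures reached saturation at 30 °C; 1 = growth at the plate median or of vehicle wells; lower values mean less growth of the strain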
Settings: S. cerevisiae deletion strains, growth OD

Measured: normalized growth

CC12CCC3C(CC=C4CC(O)CCC43C)C1CCC2=O (centres undefined)
inactive: locus YAL013W, strain DEP1, hits give low values 0.948 | locus YBL061C, strain skt5, hits give low values 0.936 | locus YBR023C, strain chs3, hits give low values 0.933 | locus YBR171W, strain sec66, hits give low values 0.978 | locus YBR229C, strain ROT2, hits give low values 1.02 | locus YBR231C, strain swc5, hits give low values 0.926 | locus YCL069W, strain vba3, hits give low values 0.94 | locus YCR088W, strain abp1, hits give low values 1.02 | locus YDL005C, strain med2, hits give low values 0.995 | locus YDL040C, strain nat1, hits give low values 1.02 | locus YDL101C, strain DUN1, hits give low values 0.994 | locus YDL185W, strain tfp1, hits give low values 1.04 | locus YDL192W, strain arf1, hits give low values 0.934 | locus YDR001C, strain nth1, hits give low values 1.03 | locus YDR069C, strain doa4, hits give low values 0.945 | locus YDR101C, strain arx1, hits give low values 0.955 | locus YDR159W, strain sac3, hits give low values 0.916 | locus YDR297W, strain sur2, hits give low values 0.95 | locus YDR334W, strain swr1, hits give low values 1.04 | locus YDR335W, strain msn5, hits give low values 0.961 | locus YDR388W, hits give low values 1.02 | locus YEL037C, strain rad23, hits give low values 1 | locus YEL061C, strain CIN8 (second series), hits give low values 1.01 | locus YER016W, strain bim1, hits give low values 1.01 | locus YER110C, hits give low values 1.06 | locus YER111C, strain swi4, hits give low values 1.01 | locus YER155C, strain BEM2, hits give low values 1.02 | locus YER167W, strain BCK2, hits give low values 0.929 | locus YGL078C, strain dbp3, hits give low values 0.979 | locus YGL167C, strain pmr1, hits give low values 1 | locus YGL227W, strain vid30, hits give low values 1.01 | locus YGL240W, strain doc1, hits give low values 0.911 | locus YGR078C, strain PAC10, hits give low values 0.887 | locus YHR013C, strain ard1, hits give low values 0.868 | locus YHR030C, strain SLT2, hits give low values 1.03 | locus YHR079C, strain IRE1 (second series), hits give low values 1.02 | locus YHR094C, strain hxt1, hits give low values 1.05 | locus YHR200W, strain rpn10, hits give low values 0.93 | locus YIL073C, strain SPO22, hits give low values 0.783 | locus YIL125W, strain kgd1, hits give low values 0.989 | locus YIR030C, strain dcg1, hits give low values 1 | locus YJL092W, strain hpr5, hits give low values 0.948 | locus YJL115W, strain asf1, hits give low values 0.997 | locus YJL134W, strain LCB3, hits give low values 1.03 | locus YJL154C, strain vps35, hits give low values 1.02 | locus YJL168C, strain set2, hits give low values 1.04 | locus YJL187C, strain SWE1 (second series), hits give low values 0.879
active: locus YAL021C, strain ccr4, hits give low values 0.838 | locus YAL026C, strain drs2, hits give low values 0.582 | locus YAL030W, strain snc1, hits give low values 0.927 | locus YBR009C, strain hhf1, hits give low values 0.834 | locus YBR021W, strain FUR4, hits give low values 0.752 | locus YBR279W, strain paf1, hits give low values 0.876 | locus YCL011C, strain gbp2, hits give low values 0.886 | locus YCL016C, strain dcc1, hits give low values 0.9 | locus YCL029C, strain bik1, hits give low values 0.904 | locus YDL035C, strain GPR1, hits give low values 0.787 | locus YDL074C, strain BRE1, hits give low values 0.778 | locus YDL134C, strain PPH21, hits give low values 0.85 | locus YDR137W, strain rgp1, hits give low values 0.473 | locus YDR162C, strain NBP2, hits give low values 0.828 | locus YDR195W, strain ref2 1.54 [resistant] | locus YDR318W, strain mcm21, hits give low values 0.886 | locus YDR392W, strain spt3, hits give low values 0.234 | locus YDR502C, strain sam2, hits give low values 0.879 | locus YEL003W, strain gim4, hits give low values 0.88 | locus YER015W, strain faa2, hits give low values 0.869 | locus YER155C, strain BEM2 (second series), hits give low values 0.84 | locus YFR010W, strain ubp6, hits give low values 0.891 | locus YGL086W, strain mad1, hits give low values 0.888 | locus YGL173C, strain kem1, hits give low values 0.879 | locus YGL248W, strain PDE1, hits give low values 0.857 | locus YGL253W, strain hxk2, hits give low values 0.791 | locus YGR135W, strain pre9, hits give low values 0.871 | locus YGR252W, strain gcn5, hits give low values 0.62 | locus YHR027C, strain rpn1, hits give low values 0.895 | locus YHR129C, strain ARP1, hits give low values 0.905 | locus YHR142W, strain chs7, hits give low values 0.768 | locus YIL066C, strain RNR3, hits give low values 0.823 | locus YJL095W, strain BCK1 (second series), hits give low values 0.825 | locus YJL095W, strain BCK1, hits give low values 0.655 | locus YJL129C, strain trk1, hits give low values 0.801 | locus YJL164C, strain tpk1, hits give low values 0.845 | locus YJL166W, strain qcr8, hits give low values 0.813
